This passage reports Potency results from PubChem BioAssay (Tox21).

Assay [1] is described as follows: Nuclear factor erythroid 2-related factor 2/antioxidant responsive element (Nrf2/ARE) small molecule agonists: qHTS cell viability counter screen in human keratinocytes (AID 1919968; active = well fitted curve in the direction sought with a large enough effect in the repeat runs; an effect the other way counts as inactive or inconclusive; also: nearly all actives have a fitted effect of over 55% in size; also: potency is read from the fitted curve at half-maximal effect). An outline of the steps: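 KeratinoSens HaCaT cells, 1,500/well, preincubated 5 h, then exposed to compounds in DMSO for 23 h at 37 C/5% CO2. Viability read as CellTiter-Fluor fluorescence after 1 h, in the same wells as the ARE-luciferase read.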
For orientation: qHTS replaces the single test concentration by a dilution series.

The nature of assay [2]: Nuclear factor erythroid 2-related factor 2/antioxidant responsive element (Nrf2/ARE) small molecule agonists: luciferase reporter gene qHTS assay in human keratinocytes (AID 1919969). Also: nearly all actives have a fitted effect of over 35% in size. Also: potency is read from the fitted curve at half-maximal effect.
In assay [3] the target is Gonadotropin-releasing hormone receptor (Homo sapiens) (UniProt P30968). The experiment in a line: Human gonadotropin-releasing hormone receptor (GnRHR) small molecule agonists, calcium flux assay in GnRHR-HEK293 cells (AID 1920063). Also: nearly all actives have a fitted effect of over 35% in size. An outline of the steps:
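HEK293 cells stably expressing human GnRHR were dye-loaded for 1 h at 37 C. Compound was added in agonist mode and fluorescence (Ex/Em 480/540) recorded kinetically for 3 min. Fifteen concentrations, triplicates.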
A general note: A change in cytosolic calcium serves as a functional read-out for many receptors and channels.

For assay [4], the target named is KiSS-1 receptor (Homo sapiens) (UniProt Q969F8). The assay can be described thus: Human kisspeptin (KISS1R) small molecule agonists, calcium flux assay in KISS1R-HEK293 cells (AID 1920064; active = well fitted curve in the direction sought with a large enough effect in the repeat runs; an effect the other way counts as inactive or inconclusive). In a few lines: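 HEK293 cells stably expressing human KISS1R were loaded with calcium dye for 1 h at 37 C, then given compound; fluorescence (Ex/Em 480/540) was read kinetically for 3 min. Fifteen concentrations, triplicate.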

The nature of assay [5]: G protein-coupled receptor (GPCR) small molecule agonists, calcium flux assay: HEK293 wild type cell line counter screen (AID 1920065). An outline of the steps: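 Wild-type HEK293 cells plated 18 h, loaded with calcium dye 1 h at 37 C, then compounds added in agonist mode (ATP as positive control). Kinetic fluorescence Ex/Em 480/540 recorded 3 min at 1 sec intervals; 15 concentrations, triplicate.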

Assay [6] in a line: p53 small molecule agonists, cell-based qHTS assay with rat liver microsomes: qHTS cell viability counter screen (AID 1963580). Also: nearly all actives have a fitted effect of over 45% in size. In a few lines:
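Intracellular ATP, by CellTiter-Glo luminescence, defines viability. HCT-116 p53RE-bla cells, 4,000 per well, were compound-treated in the presence of rat liver microsomes and NADPH for 16 h at 37 C.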

A short description of assay [7]: p53 small molecule agonists, cell-based qHTS assay: qHTS cell viability counter screen (AID 1963581). Also: nearly all actives have a fitted effect of over 45% in size. An outline of the steps: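 p53RE-bla HCT-116 cells, compounds added 5 h after plating and incubated 16 h at 37 C. Cytotoxicity measured in the same wells as intracellular ATP by CellTiter-Glo luminescence after 30 min at room temperature.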
Assay [8] can be described thus: p53 small molecule agonists, cell-based qHTS assay (AID 1963582; active = well fitted activation curve with a large enough effect in the signal ratio in the repeat runs, not every such curve was filed as active; the % refers to the signal ratio). An outline of the steps:
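p53RE-bla reporter cells, compounds added in DMSO after 5 h plating, incubated 16 h at 37 C. Beta-lactamase read via 2 h room-temperature LiveBLAzer B/G FRET substrate, fluorescence intensity.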

Assay [9] deals with 5-hydroxytryptamine receptor 2A (Homo sapiens) (UniProt P28223). The experiment in a line: 5-hydroxytryptamine receptor 2A (HTR2A) small molecule antagonists, cell-based qHTS assay (AID 1963586). Also: nearly all actives have a fitted effect of over 45% in size. An outline of the steps:
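Antagonist-mode intracellular calcium assay: DOI (4 nM) added after 5 min compound pre-incubation at room temperature to dye-loaded HTR2A-CHO cells. Fluorescence followed for 3 min, sampled every second.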

The target is the same in assay [10]. The experiment in a line: 5-hydroxytryptamine receptor 2A (HTR2A) small molecule agonists, cell-based qHTS assay (AID 1963587). Also: nearly all actives have a fitted effect of over 30% in size. Also: potency is read from the fitted curve at half-maximal effect. An outline of the steps: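 Kinetic calcium-flux fluorescence (2 min, 1 sec intervals) after compound addition in agonist mode. HTR2A-CHO cells were cultured 18 h, then dye-loaded 1 h at 37 C.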
For assay [11], the target named is Muscarinic acetylcholine receptor M1 (Homo sapiens) (UniProt P11229). The experiment in a line: Cholinergic receptor muscarinic 1 (CHRM1) small molecule antagonists, cell-based qHTS assay (AID 1963588). Also: nearly all actives have a fitted effect of over 40% in size. An outline of the steps:
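CHRM1-CHO calcium-flux assay, antagonist mode. Cells were seeded 18 h, dye-loaded 1 h at 37 C and given compound for 5 min at RT, then acetylcholine was added at 50nM. FDSS fluorescence was read 3 min; 15 concentrations, three runs.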

Assay [12] shares this target. The assay can be described thus: Cholinergic receptor muscarinic 1 (CHRM1) small molecule agonists, cell-based qHTS assay (AID 1963589). Also: nearly all actives have a fitted effect of over 35% in size. An outline of the steps:
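CHO cells stably expressing human CHRM1 were loaded with calcium dye for 1 h at 37 C, then compound was added in agonist mode. Intracellular calcium fluorescence was followed kinetically at 1 s intervals. Fifteen concentrations were tested in three independent runs.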

For assay [13], the target named is Beta-2 adrenergic receptor (Homo sapiens) (UniProt P07550). The experiment in a line: Adrenergic beta2 receptor (ADRB2) small molecule antagonists, cell-based qHTS assay (AID 1963592). Also: series mostly up to about 92 µM; nearly all actives have a fitted effect of over 50% in size. In a few lines:
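Cells (CHO, stable ADRB2 overexpression) incubated 18-20hr at 37C; compounds added from DMSO; agonist mix (1nM isoproterenol, 100uM IBMX, 25uM Ro-20-1724) added; 0.5hr RT; d2-cAMP and anti-cAMP-cryptate added; 1hr RT; 665/615 nm read.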

For assay [14] the target is unchanged. The assay can be described thus: Adrenergic beta2 receptor (ADRB2) small molecule agonists, cell-based qHTS assay (AID 1963593).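 Also: CHO cells stably overexpressing human ADRB2.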 In a few lines: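 CHO cells stably over-expressing ADRB2 were plated overnight at 37C, then dosed with compounds plus a stimulation mix containing 100uM IBMX and 25uM Ro-20-1724 for 0.5hr at room temperature. cAMP was measured by HTRF competition, 1hr.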

Assay [15] deals with D(2) dopamine receptor (Homo sapiens) (UniProt P14416). The experiment in a line: Dopamine D2 receptor (DRD2) small molecule agonists, cell-based qHTS assay (AID 1963594). Also: nearly all actives have a fitted effect of over 35% in size. An outline of the steps: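 cAMP accumulation in DRD2-HEK293 cells measured by HTRF after 1 h detection; compounds added 10 min before NKH477 (200nM […]) forskolin-analogue stimulation, 30 min at room temperature, with Ro20-1724 present at 0.1 mM final.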

For assay [16] the target is unchanged. The experiment in a line: Dopamine D2 receptor (DRD2) small molecule antagonists, cell-based qHTS assay (AID 1963595; active = well fitted inhibition curve with a large enough effect in the signal ratio in the repeat runs, with a control signal flat; the % refers to the signal ratio). An outline of the steps:
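HEK293 cells stably expressing DRD2 were preincubated with 0.1 mM Ro20-1724, then with compound for 10 min at room temperature. Cells were stimulated with 200 nM NKH477 plus 12 nM quinpirole for 30 min, and cAMP was read by HTRF.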

A short description of assay [17]: p53 small molecule agonists, cell-based qHTS assay with rat liver microsomes (AID 1963578). An outline of the steps: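 Each plate received p53RE-bla cells, then compound, then rat liver microsomes and NADPH (both 0.5 mg/mL final). Plates were held 16 h at 37 C, and beta-lactamase activity was detected with LiveBLAzer over 2 h.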
A short description of assay [18]: p53 small molecule agonists, cell-based qHTS assay with human liver microsomes: qHTS cell viability counter screen (AID 1963579). Also: nearly all actives have a fitted effect of over 45% in size. An outline of the steps: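 Tox21 library compounds, delivered from DMSO stocks, were tested on p53RE-bla cells together with 0.5 mg/mL human liver microsomes and 0.5 mg/mL NADPH (final) over 16 h at 37 C; CellTiter-Glo luminescence served as the cytotoxicity measure.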

A short description of assay [19]: cAMP Responsive Elements (CRE) small molecule agonists, cell-based qHTS assay (AID 1963590). In a few lines:
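CRE-bla HEK 293T cells, 2,000/well in DMEM with 10% dialyzed FBS and 25 mM HEPES, pre-incubated 18 h at 37 C, then exposed to compound 3 h at 37 C. Beta-lactamase reporter read with LiveBLAzer B/G FRET substrate after 2 h at room temperature.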

Assay [20] in a line: cAMP Responsive Elements (CRE) small molecule antagonists, cell-based qHTS assay (AID 1963591; active = well fitted inhibition curve with a large enough effect in the signal ratio in the repeat runs, not every such curve was filed as active; the % refers to the signal ratio). In a few lines:
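CRE-bla HEK293T cells plated 18 h, then given compound plus NKH477 at 0.25 uM final for 3 h at 37C. Beta-lactamase reporter read with LiveBLAzer B/G FRET substrate after 2 h at room temperature.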

“And” between values parts separate entries of the source, which are not always exact repeats. Identical values can stand only once. Results filed as inconclusive are left out. Some compounds were tested as several samples or in several runs, with calls that do not always agree. The source made the active and inactive calls. Unless noted, calls follow the shape of the full dose curve.

Chain of D(2) dopamine receptor (Homo sapiens) (P14416 whole entry, looked up): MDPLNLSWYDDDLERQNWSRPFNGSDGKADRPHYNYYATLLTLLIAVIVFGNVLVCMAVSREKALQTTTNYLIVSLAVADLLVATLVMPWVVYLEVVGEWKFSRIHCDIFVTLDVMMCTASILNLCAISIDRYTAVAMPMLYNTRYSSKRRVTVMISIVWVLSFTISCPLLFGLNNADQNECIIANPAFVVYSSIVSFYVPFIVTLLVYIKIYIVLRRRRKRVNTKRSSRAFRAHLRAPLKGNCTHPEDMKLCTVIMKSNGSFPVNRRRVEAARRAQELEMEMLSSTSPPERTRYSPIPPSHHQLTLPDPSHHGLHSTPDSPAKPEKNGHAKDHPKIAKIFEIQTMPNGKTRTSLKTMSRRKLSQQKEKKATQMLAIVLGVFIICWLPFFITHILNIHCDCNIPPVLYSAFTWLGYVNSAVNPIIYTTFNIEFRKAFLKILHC
Chain of KiSS-1 receptor (Homo sapiens) (Q969F8 whole entry, looked up): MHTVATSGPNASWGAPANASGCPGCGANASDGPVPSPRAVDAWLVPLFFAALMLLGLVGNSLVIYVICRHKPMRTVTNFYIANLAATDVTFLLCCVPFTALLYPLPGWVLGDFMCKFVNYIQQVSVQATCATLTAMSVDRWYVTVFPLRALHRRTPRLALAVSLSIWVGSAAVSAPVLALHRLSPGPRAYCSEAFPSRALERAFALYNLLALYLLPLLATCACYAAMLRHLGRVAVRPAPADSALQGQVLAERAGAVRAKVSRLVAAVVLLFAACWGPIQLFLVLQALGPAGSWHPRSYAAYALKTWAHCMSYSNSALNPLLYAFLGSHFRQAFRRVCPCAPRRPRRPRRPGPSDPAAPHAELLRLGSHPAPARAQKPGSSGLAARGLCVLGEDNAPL
Chain of 5-hydroxytryptamine receptor 2A (Homo sapiens) (P28223 whole entry, looked up): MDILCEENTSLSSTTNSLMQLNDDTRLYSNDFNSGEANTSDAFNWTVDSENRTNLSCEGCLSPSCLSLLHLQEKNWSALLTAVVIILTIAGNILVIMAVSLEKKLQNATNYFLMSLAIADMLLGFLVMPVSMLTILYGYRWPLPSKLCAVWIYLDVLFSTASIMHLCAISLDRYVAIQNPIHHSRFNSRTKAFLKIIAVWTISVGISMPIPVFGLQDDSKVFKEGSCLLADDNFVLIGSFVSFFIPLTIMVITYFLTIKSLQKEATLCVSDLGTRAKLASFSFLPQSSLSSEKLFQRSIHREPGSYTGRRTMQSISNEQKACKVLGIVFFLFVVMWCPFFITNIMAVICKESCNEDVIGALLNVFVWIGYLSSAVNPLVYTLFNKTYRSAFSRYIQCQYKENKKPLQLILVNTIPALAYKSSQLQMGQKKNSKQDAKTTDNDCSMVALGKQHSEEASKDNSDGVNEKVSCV
Chain of Beta-2 adrenergic receptor (Homo sapiens) (P07550 whole entry, looked up): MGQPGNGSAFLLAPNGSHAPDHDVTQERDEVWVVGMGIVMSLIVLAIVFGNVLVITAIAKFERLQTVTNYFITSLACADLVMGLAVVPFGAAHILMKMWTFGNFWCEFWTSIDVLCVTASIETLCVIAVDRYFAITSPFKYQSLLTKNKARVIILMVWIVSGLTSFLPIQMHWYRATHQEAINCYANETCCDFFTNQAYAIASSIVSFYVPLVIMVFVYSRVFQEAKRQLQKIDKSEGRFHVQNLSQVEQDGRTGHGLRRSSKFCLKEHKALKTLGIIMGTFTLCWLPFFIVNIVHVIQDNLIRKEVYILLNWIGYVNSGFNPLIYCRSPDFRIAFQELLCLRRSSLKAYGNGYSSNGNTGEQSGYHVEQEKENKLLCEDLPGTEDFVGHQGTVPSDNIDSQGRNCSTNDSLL
Chain of Gonadotropin-releasing hormone receptor (Homo sapiens) (P30968 whole entry, looked up): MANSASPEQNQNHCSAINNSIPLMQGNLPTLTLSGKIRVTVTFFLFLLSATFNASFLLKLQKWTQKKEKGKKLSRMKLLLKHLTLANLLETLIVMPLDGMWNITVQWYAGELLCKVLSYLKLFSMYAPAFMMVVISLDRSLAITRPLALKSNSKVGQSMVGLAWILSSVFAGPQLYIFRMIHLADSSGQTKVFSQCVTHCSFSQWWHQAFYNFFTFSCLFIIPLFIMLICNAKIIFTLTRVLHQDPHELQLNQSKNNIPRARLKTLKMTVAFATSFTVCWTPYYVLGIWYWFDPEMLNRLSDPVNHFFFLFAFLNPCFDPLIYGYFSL
Chain of Muscarinic acetylcholine receptor M1 (Homo sapiens) (P11229 whole entry, looked up): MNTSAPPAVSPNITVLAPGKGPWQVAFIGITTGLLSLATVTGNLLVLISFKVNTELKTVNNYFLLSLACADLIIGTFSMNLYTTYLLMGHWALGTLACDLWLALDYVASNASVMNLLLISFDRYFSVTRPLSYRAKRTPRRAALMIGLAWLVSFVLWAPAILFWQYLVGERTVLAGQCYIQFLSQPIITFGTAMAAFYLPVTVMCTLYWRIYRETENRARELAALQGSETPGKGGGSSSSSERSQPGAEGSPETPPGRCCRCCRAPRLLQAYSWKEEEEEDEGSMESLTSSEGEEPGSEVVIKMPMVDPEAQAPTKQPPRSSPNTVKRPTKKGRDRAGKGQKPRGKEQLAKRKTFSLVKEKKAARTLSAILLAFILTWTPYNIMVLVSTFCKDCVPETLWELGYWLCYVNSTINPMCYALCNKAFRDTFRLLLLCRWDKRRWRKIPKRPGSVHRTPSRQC

`c1ccc(Nc2ccc3ccccc3c2)cc1`: the Potency in assay [1] was 68.2 µM (active); in assay [2] it was 12.1 µM (active) and 21.7 µM (active). The Potency result in assay [3], in assay [4], in assay [5], in assay [6], in [7] and in assay [8] was “inactive” throughout. Also, the Potency entry in [9], in assay [10], in assay [11], in [12], in assay [13] and in assay [14] was “inactive” each time. Also, the Potency entry in assay [15] and in assay [16] was “inactive” in each case.
With `Nc1ccc(N=Nc2ccc(-c3ccc(N=Nc4c(S(=O)(=O)O)cc5cc(S(=O)(=O)O)c(N=Nc6ccccc6)c(O)c5c4N)cc3)cc2)c(N)c1`, the Potency entry in [1], in [2], in assay [3], in assay [4], in assay [5] and in assay [17] was “inactive” each time. The Potency entry in assay [18], in [6], in assay [7], in assay [8], in assay [9] and in [11] was “inactive” throughout. Moreover, the Potency result in assay [12] and in assay [19] was “inactive” in each case. The Potency in [10] is 31.6 µM (active).
For `NC(=O)O`, the Potency result in [1], in assay [2], in assay [3], in assay [4], in assay [5] and in assay [18] was “inactive” each time. The Potency entry in assay [6], in assay [7], in assay [9], in [10], in assay [11] and in assay [12] was “inactive” each time. Further, the Potency result in [19], in assay [20] and in assay [15] was “inactive” each time.
Regarding `ClC1=C(Cl)[C@]2(Cl)[C@@H]3[C@@H](Cl)[C@H](Cl)C[C@@H]3[C@@]1(Cl)C2(Cl)Cl`, the Potency result in [1], in assay [2], in [3], in [4], in assay [5] and in [17] was “inactive” throughout. Further, the Potency entry in assay [6], in [8], in [9], in assay [10], in [11] and in assay [12] was “inactive” in each case. Also, the Potency result in [19], in assay [20], in [13], in [14], in [15] and in assay [16] was “inactive” each time.
For `COP(=S)(OC)Oc1ccc(SC)c(C)c1`, the Potency entry in assay [1], in [3], in assay [4], in assay [5], in assay [18] and in [6] was “inactive” throughout. The Potency entry in assay [7], in [8], in assay [9], in assay [10], in [11] and in assay [12] was “inactive” each time. The Potency entry in assay [19], in assay [20], in assay [13], in [14], in assay [15] and in assay [16] was “inactive” each time. Also, the Potency entry in assay [2] is “inactive and 24.3 µM (active)”.
`ClCCOCOCCCl`: the Potency entry in assay [1], in assay [2], in assay [3], in assay [4], in assay [5] and in [17] was “inactive” in each case. Also, the Potency result in assay [7], in [8], in [9], in [10], in [11] and in assay [12] was “inactive” each time. In addition, the Potency result in assay [19], in assay [13], in assay [15] and in assay [16] was “inactive” in each case.
`BrCc1ccc(Br)cc1`: the Potency entry in [1], in [2], in assay [3], in [4], in [5] and in assay [17] was “inactive” throughout. For the same compound, the Potency result in assay [7], in [8], in assay [10], in assay [12], in assay [19] and in assay [20] was “inactive” throughout. Besides, the Potency result in assay [13], in [14] and in assay [15] was “inactive” in each case.
In the case of `O=C(Cl)c1ccccc1`, the Potency result in [1], in assay [2], in assay [3], in [4], in assay [5] and in [6] was “inactive” in each case. Besides, the Potency entry in assay [7], in assay [8], in assay [9], in assay [10], in [11] and in assay [12] was “inactive” each time. Moreover, the Potency result in assay [19], in [20], in assay [13], in assay [14], in assay [15] and in assay [16] was “inactive” each time.
